OTUD3 inh: blocks human OTUD3 ubiquitin-rhodamine cleavage; Q5T2D3; purified OTUD3, Ub-rhodamine fluorescence, 2 h; AID 1645858; inhibition, % at 25 µM; 47,000 compounds, 0.7% hits
USP8 inh: inhibitors of human USP8 deubiquitinase; inhibition, % at 20 µM; 47,000 compounds, 4.2% hits; AID 1645853; purified USP8, Ub-rhodamine cleavage fluorescence, 30 min; P40818
Target sequence (P40818 whole entry, looked up): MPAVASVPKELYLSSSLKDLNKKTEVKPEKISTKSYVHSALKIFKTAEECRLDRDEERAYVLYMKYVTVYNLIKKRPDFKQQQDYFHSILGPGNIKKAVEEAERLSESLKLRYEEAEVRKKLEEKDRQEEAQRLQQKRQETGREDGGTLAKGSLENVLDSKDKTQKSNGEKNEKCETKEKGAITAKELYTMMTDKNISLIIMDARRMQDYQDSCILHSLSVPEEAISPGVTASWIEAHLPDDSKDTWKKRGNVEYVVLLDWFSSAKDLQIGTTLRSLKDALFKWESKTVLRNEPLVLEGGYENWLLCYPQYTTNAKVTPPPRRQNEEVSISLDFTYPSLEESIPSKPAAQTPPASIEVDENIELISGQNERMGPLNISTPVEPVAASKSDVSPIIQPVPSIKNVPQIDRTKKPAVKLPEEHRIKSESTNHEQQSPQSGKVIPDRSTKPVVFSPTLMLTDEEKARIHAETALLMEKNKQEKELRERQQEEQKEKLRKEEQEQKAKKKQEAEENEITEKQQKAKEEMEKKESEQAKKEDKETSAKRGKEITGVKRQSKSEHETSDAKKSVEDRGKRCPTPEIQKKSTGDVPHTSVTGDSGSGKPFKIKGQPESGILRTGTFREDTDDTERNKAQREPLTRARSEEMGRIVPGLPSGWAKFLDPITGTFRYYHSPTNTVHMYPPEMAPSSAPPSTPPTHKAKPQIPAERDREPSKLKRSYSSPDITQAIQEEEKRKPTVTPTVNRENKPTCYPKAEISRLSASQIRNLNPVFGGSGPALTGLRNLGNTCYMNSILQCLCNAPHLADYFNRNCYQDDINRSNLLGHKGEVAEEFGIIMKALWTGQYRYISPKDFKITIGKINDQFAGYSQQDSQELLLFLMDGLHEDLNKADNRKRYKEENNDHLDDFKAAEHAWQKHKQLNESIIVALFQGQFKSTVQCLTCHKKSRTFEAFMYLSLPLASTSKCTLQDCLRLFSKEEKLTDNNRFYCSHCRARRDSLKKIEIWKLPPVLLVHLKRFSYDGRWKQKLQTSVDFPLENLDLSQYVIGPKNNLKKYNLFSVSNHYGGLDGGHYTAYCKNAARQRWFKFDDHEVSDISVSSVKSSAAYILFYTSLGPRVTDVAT
UCHL1 inh: blocks human UCHL1 ubiquitin-rhodamine cleavage. P09936. purified UCHL1, Ub-rhodamine cleavage fluorescence. inhibition, % at 20 µM. 47,000 compounds, 0.2% hits. AID 1645859
USP28 inh: blocks human USP28 ubiquitin-rhodamine cleavage. Q96RU2. purified USP28, Ub-rhodamine cleavage fluorescence, 30 min. inhibition, % at 25 µM. 47,000 compounds, 3% hits
USP10 inh: inhibitors of human USP10 deubiquitinase; Q14694; purified USP10, Ub-rhodamine fluorescence, 60 min; inhibition, % at 20 µM; 47,000 compounds, 1.1% hits; AID 1645856
USP7 block: blocks human USP7 ubiquitin-rhodamine cleavage. Q93009. purified USP7, Ub-rhodamine cleavage fluorescence. inhibition, % at 20 µM. 47,000 compounds, 0.3% hits. AID 1645854
* hit, by the source's call; . = no result shown. Only some compounds are listed: those with a hit (about 6.8% of all), similar ones and a draw of the others. Rule as the data show it: active = inhibition above about 30%; inactive = the rest.

SMILES	OTUD3 inh	USP8 inh	UCHL1 inh	USP28 inh	USP10 inh	USP7 block
CCOC(=O)c1cc2c(ccn2C)n1Cc1cccc2ccccc12	-1	87*	2	21	-7	-3
O=C(c1ccc(CNS(=O)(=O)c2ccc(Cl)cc2)cc1)N1CCC2(CC1)OCCO2	8	10	0	9	-1	-3
Cc1ccc(C(=O)N2CCc3cc(-c4csc(NC(=O)CN(C)C5CCCCC5)n4)ccc32)cc1	6	58*	-3	12	-4	-3
Cc1cc(OCC(=O)Nc2ccccc2C(=O)Nc2ccccc2)ccc1Cl	4	21	-1	-6	35*	10
COc1ccc(C2C3=C(CC(c4ccco4)CC3=O)Nc3ccccc3N2C(C)=O)cc1 (centres undefined)	-6	56*	-4	-1	-4	-12
C=C1NC(=O)[C@@H](CC)NC(=O)CNC(=O)[C@H](Cc2c[nH]c3cccc(OC)c23)NC(=O)[C@H](Cc2c[nH]c3ccccc23)NC(=O)c2csc(n2)[C@@H](C)NC(=O)CN(C)C1=O	-7	10	6	-2	-2	6
O=C(/C=C/C=C/C=C/C1CCCCC1)NC1=C[C@@](O)(/C=C/C=C/C=C/C(=O)NC2=C(O)CCC2=O)[C@@H]2O[C@@H]2C1=O	73*	-24	47*	75*	-5	45*
CCc1nc2cc(NC(=O)c3cccc(N4CCCC4=O)c3)ccc2n1C	-4	-12	6	62*	0	11
O=C(NC(Cc1ccccc1)c1nc2ccccc2[nH]1)C1CCC1 (centres undefined)	10	63*	1	12	-1	1
Cc1cc(=O)n(CC(=O)NCc2ccccc2Cl)c(N2CCCCC2)n1	-3	3	-6	0	-6	-23
CC1=C(C(=O)Nc2ccccc2C)C2(CCCCCC2)OC1=O	-7	-1	-2	-8	-3	-54
Cc1cc(NC(=O)c2ccc(C(F)(F)F)cc2)no1	7	19	3	6	11	10
O=C(Nc1ccc2c(c1)OCCO2)Nc1ccc2nc3n(c(=O)c2c1)CCCC3	-2	0	1	68*	2	3
COC(=O)CC1CC2=C(C(=O)c3c(O)cccc3C2=O)C(C)O1 (centres undefined)	24	-46	5	40*	-13	-132
COc1ccc(Nc2nnc(Cc3ccc(Cl)cc3)c(=O)[nH]2)cc1	3	92*	0	-8	39*	28
Cc1ccc(NC(=O)c2oc3ccccc3c2NC(=O)COc2ccc(C)cc2)cc1	-1	-7	-1	-2	8	1
CC(C)Cc1ccc(/C=C/C(=O)Nc2ccc3c(c2)OCCO3)cc1	5	-1	5	14	10	4
Cc1nc(C2CCCN2C(=O)c2ccccn2)nc2c1CC(=O)N2CCc1ccccc1F (centres undefined)	-80	61*	-4	-60	-7	-13
COc1ccccc1CN(CCCn1ccnc1)CC1CCOC1 (centres undefined)	10	36*	-1	8	4	1
COc1ccc(C(=O)Cn2c(N(C)C)nc3c2c(=O)n(C)c(=O)n3C)cc1	15	13	2	18	2	4
CCn1cc(CN2C[C@@H](O)[C@H](NC(=O)c3cscn3)C2)c(C)n1	13	1	2	10	2	5
COc1cccc2c(=O)n(CC(=O)NCc3ccc4c(c3)OCO4)ccc12	4	22	0	-3	12	7
Cc1cc(C(=O)N2CC[C@@H]3CN(Cc4ccc(Cl)cc4)S(=O)(=O)[C@@H]3CC2)no1	-9	-13	-1	-9	-1	-9
Cc1nc(-c2ccccc2)nc2c1CC(=O)N2Cc1cccnc1	-72	52*	-22	-74	-5	-36
N#Cc1ccccc1COC(=O)c1ccc2ccccc2n1	6	-31	-2	62*	-1	-2
SMILES	OTUD3 inh	USP8 inh	UCHL1 inh	USP28 inh	USP10 inh	USP7 block
CC(C)c1ccc(NC(=O)c2cc(-c3cccnc3)n[nH]2)cc1	-1	97*	2	37*	7	12
COC(=O)c1cc2c(ccn2C)n1Cc1ccccc1OC	-46	70*	-5	-27	-5	-3
Cc1ccc(Cn2nnc(C(=O)N3CCCC3)c2-n2cccc2)cc1	6	18	-1	13	-6	-1
CC1c2cc3c(cc2CCN1CC(=O)Nc1cc(Cl)ccc1-n1cncn1)OCCCO3 (centres undefined)	-6	47*	0	-9	-3	-19
O=C(NCC1(c2ccccc2)CCC1)c1nc2n(n1)-c1ccccc1S(=O)(=O)N2	0	-3	4	17	39*	10
CC1CCN(c2nc(F)c3c(c2F)S(=O)(=O)CCN3Cc2ccccc2)CC1	5	92*	5	6	-1	1
Cc1ccc(-c2nc(NC(=O)Nc3ccc(Cl)cc3)sc2C)cc1	0	10	0	0	15	.
Cc1cc(=O)n(CC(=O)Nc2ccccc2)c(Nc2ccc(C)c(C)c2)n1	2	-31	0	-7	2	0
Cc1ccccc1NC(=O)Cn1c(=O)n(CC(C)C)c(=O)c2nscc21	-20	38*	13	-36	-3	-71
COc1ccc(NS(=O)(=O)c2ccc(OC)c(NC(=O)c3ccc(OC)cc3)c2)cc1	12	2	5	5	7	10
N#Cc1cccc(S(=O)(=O)c2c[nH]c3cc(Cl)ccc3c2=O)c1	8	57*	1	1	15	5
COc1cccc(N2CCN(c3ccc4nnc(CCC(=O)N5CCc6ccccc6C5)n4n3)CC2)c1	20	11	9	39*	8	11
Cc1cc(C)n(CC2CCCCN2C(=O)CCc2nccs2)n1 (centres undefined)	0	-3	-1	-7	0	-24
Cc1ccc(-c2noc(CNc3ccc(Oc4ccccc4)cc3)n2)cc1	1	79*	3	22	5	-8
c1coc(-c2nc3ccccc3n2CCC2CCCCC2)c1	2	68*	-4	26	-3	-27
O=C(Nc1cccc(Oc2ccccc2)c1)c1ccc2nc[nH]c2c1	-7	1	7	34*	1	4
O=C(Nc1ccccc1F)C1=NOC2(CCNCC2)C1	21	-3	0	39*	-4	5
Cc1ncccc1C(=O)N1CCOCC(Cc2cc(=O)[nH]cn2)C1 (centres undefined)	1	14	0	7	-2	3
Cc1ccc(NC(=O)Cn2c(Nc3ccc(F)cc3)nc(C)cc2=O)cc1	18	14	5	10	11	0
Cc1nn(C)c2c1[C@@H](c1ccc(F)c(Br)c1)[C@H](NC(=O)c1ccccc1)C(=O)N2	-12	-20	0	71*	0	-11
CNC(=O)CC1NC(=O)c2csc(n2)-c2ccc(-c3nc(C4=NC(C(=O)N5CCCC5C(N)=O)CO4)cs3)nc2-c2csc(n2)-c2csc(n2)C(C(O)c2ccccc2)NC(=O)CNC(=O)c2nc(sc2COC)C(C(C)C)NC(=O)c2nc1sc2C (centres undefined)	-5	6	0	42*	-2	16
c1ccc(-c2cc(Nc3c4c(nc5ccccc35)CCCC4)n[nH]2)cc1	-17	2	-3	-14	-2	4
Cc1ccccc1NC(=O)c1[nH]c(C)c(S(=O)(=O)N2CCCC2)c1C	-3	-2	-2	-1	-2	0
